Laboratory results as given in PubChem BioAssay (NCATS).
Inconclusive results are not listed. The source made the active and inactive calls. Unless noted, calls come from the whole dose curve; as a rule, active = well fitted curve in the direction sought with a large enough effect; inconclusive = small, poorly fitted or top-dose-only effect, or another doubt; inactive = no such curve, though single readings can be large; an effect the other way counts as inactive or inconclusive.

Assays:
[1] = Cell Viability - Mesenchymal (AID 546);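 note: cells exposed to compound for 40 hours before reading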
Method in brief: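 AC50 values reflect the drop in intracellular ATP in a human kidney mesenchymal line derived from normal glomeruli. Treatment lasts 40 hr at 37 °C in complete medium, and the signal comes from CellTiter-Glo luminescence.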

[2] = Cellular Toxicity (caspase-3) HepG2 (AID 654);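 note: cells exposed to compound for 16 hours before reading; 0% = DMSO alone and 100% = caspase signal from 100 µM tamoxifen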
Method in brief: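 Cells plated 5 hr at 37 °C, compound added, incubated 16 hr at 37 °C. Caspase-Glo 3/7 reagent followed, 20 min at room temperature, then luminescence read. Activation scored as signal increase; AC50 from Hill fit.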

[3] = Cellular Toxicity (caspase-3) Jurkat (AID 655);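 note: cells exposed to compound for 16 h at 37 °C before reading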
Method in brief: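 Luminescent Caspase-Glo 3/7 read-out (20 min, room temperature) after 16 h compound treatment at 37 C of 5000 Jurkat cells per well. AC50 derived by Hill-equation fitting, scaled between DMSO basal and 100 uM tamoxifen stimulation.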

[4] = Cellular Toxicity (caspase-3) SHSY5Y (AID 657)
Method in brief: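 Luminescent Caspase-Glo 3/7 read-out, 1 hr room temperature, follows 16 hours of compound treatment of SH-SY5Y cells at 37 °C. Normalization: DMSO basal, 10 uM staurosporine as 100%; AC50 values from Hill-equation concentration-response fits.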

[5] = Cellular Toxicity (caspase-3) BJ (AID 658); details: Potency: caspase-3 activation;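 note: 0% = DMSO basal and 100% = 10 µM staurosporine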
Method in brief: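 Readout: Caspase-Glo 3/7 luminescence increase in BJ cells after 16 hr treatment at 37 °C. Staurosporine and tamoxifen served as positive controls; AC50 values came from Hill modelling of data normalized to DMSO and 10 uM staurosporine.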

[6] = Cellular Toxicity (caspase-3) MRC-5 (AID 659);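 note: 0% = DMSO basal and 100% = 10 µM staurosporine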
Method in brief: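 Concentration-dependent caspase 3/7 activation is measured in human normal lung fibroblasts (MRC-5) following 16-hour treatment. AC50 values come from standard Hill-equation modeling of luminescence normalized to DMSO and 10 uM staurosporine.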

[7] = Cellular Toxicity (caspase-3) Mesangial (AID 660);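 note: combined caspase 3 and 7 activity read by Caspase-Glo luminescence; cells exposed to compound for 16 h before the caspase read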
Method in brief: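 Mesangial cells, 1000/well, 5 h settle at 37 °C; compound 16 h, 37 °C; Caspase-Glo 3/7 reagent 20 min RT; luminescence. Norm.: DMSO = 0%, tamoxifen 100 uM = 100%. AC50, Hill fit.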

[8] = Cellular Toxicity (caspase-3) H-4-II-E (AID 663);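 note: cells exposed to compound for 16 hr before readout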
Method in brief: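 Apoptosis induction is scored as increased luminescence from caspase 3/7 substrate cleavage in rat hepatoma H-4-II-E cells exposed to compound for 16 hr. Activity is scaled between DMSO and 100 uM tamoxifen.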

[9] = Cellular Toxicity (caspase-3) Hek293 (AID 664); details: HEK293 caspase-3 activation, DMSO = 0%, 100 µM tamoxifen = 100%; at 92.2 µM (top of the series);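 note: cells exposed to compound for 16 h at 37 °C before readout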
Method in brief: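 Cells plated, 5 hr at 37 °C; compounds added; 16 hr at 37 °C; Caspase-Glo 3/7 reagent, 20 min RT; luminescence read. Activation expressed relative to DMSO and 100 uM tamoxifen, AC50 by Hill model.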

[10] = Cellular Toxicity (caspase-3) NIH 3T3 (AID 666);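 note: caspase signal read after 16 h compound exposure; 0% = DMSO basal and 100% = 100 µM tamoxifen stimulation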
Method in brief: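 Luminescence from aminoluciferin released by caspase-3/7 cleavage of a peptide substrate served as read-out. Mouse fibroblast NIH 3T3 cells were exposed to compounds over a concentration range for 16 hours, and AC50 values came from standard Hill modelling.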

[11] = Cellular Toxicity (caspase-3) Renal Proximal Tubule (AID 667);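 note: cells exposed to compound for 16 hours at 37 °C before detection; 0% = DMSO basal and 100% = 10 µM staurosporine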
Method in brief: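 Caspase 3/7 activation measured by luminescent aminoluciferin release in primary rat proximal tubule cells after 16 hr compound exposure at 37 °C. AC50 from Hill-fitted concentration-response, scaled between DMSO and 10 uM staurosporine.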

[12] = molecular target: Cytochrome P450 3A4 (Homo sapiens) (UniProt P08684); test: qHTS Assay for Inhibitors and Substrates of Cytochrome P450 3A4 (AID 884); note: nearly all actives have a fitted effect of over 50% in size; note: potency is the fitted concentration of half-maximal effect
Method in brief: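 20 nM human CYP3A4 with 25 uM Luciferin-PPXE (at KM) in 200 mM KPO4, preincubated 10 min with compound; NADPH regeneration started a 60 min RT reaction. Luciferin detected by luminescence, normalized to 57 uM ketoconazole as full inhibition.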

[13] = molecular target: Cytochrome P450 3A4 (Homo sapiens) (UniProt P08684); test: qHTS Assay for Activators of Cytochrome P450 3A4 (AID 885); note: nearly all actives have a fitted effect of over 65% in size
Method in brief: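 Signal was normalized against complete inhibition by 57 uM ketoconazole. The reaction used 20nM CYP3A4 with 25uM Luciferin-PPXE, 10-min compound preincubation and a 60-min NADPH-supported step at RT.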

[14] = molecular target: 3',5'-cyclic-AMP phosphodiesterase 4B (Homo sapiens) (UniProt Q07343); test: qHTS Assay for Inhibitors of PDE-IV (AID 607; active = well fitted activation curve with a large enough effect in the main read-out, with a control signal flat, not every such curve was filed as active; note: % of control where 0% means no effect)
Method in brief: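 Cell-based read-out of cAMP via a modified cyclic nucleotide-gated channel and membrane potential dye (535/590 nm) in HEK293 cells expressing PDE4 endogenously. Compounds tested up to 22.9 uM final; 100 uM RO 20-1724 reference.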

Chain of Cytochrome P450 3A4 (Homo sapiens) (P08684 whole entry, looked up): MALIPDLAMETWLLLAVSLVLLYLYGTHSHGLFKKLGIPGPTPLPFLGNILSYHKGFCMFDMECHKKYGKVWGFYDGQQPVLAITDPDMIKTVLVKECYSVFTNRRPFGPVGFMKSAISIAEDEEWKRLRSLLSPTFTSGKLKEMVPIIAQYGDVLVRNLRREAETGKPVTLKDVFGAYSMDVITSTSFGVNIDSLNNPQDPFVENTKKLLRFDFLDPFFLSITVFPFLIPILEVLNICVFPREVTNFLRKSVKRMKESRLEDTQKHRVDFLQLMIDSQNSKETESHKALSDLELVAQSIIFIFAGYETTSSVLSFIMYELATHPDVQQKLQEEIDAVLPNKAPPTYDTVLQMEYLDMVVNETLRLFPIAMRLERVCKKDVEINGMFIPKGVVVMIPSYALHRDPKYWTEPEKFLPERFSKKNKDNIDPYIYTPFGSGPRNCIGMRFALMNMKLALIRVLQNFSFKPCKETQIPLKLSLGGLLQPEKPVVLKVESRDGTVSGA
Chain of 3',5'-cyclic-AMP phosphodiesterase 4B (Homo sapiens) (Q07343 whole entry, looked up): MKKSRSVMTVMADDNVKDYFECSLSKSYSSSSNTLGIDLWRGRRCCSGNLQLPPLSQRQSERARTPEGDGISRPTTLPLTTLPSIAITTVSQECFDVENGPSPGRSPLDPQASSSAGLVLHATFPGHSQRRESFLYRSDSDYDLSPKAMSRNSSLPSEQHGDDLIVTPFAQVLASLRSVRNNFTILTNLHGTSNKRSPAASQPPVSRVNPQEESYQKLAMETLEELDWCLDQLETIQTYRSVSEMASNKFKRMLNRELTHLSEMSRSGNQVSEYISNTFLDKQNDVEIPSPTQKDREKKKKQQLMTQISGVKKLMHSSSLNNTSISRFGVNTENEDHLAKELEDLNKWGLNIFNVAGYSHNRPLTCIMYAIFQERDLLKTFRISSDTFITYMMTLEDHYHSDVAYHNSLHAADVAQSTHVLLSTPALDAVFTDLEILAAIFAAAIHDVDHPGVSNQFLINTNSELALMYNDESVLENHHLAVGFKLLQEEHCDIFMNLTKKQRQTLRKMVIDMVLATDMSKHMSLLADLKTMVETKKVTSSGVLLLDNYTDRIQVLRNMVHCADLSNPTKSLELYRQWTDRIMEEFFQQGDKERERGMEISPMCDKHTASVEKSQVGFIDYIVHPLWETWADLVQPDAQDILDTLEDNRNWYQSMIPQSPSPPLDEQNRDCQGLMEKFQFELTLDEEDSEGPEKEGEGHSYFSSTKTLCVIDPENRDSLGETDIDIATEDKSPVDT

ClC(Cl)Cl
inactive: outcome [1] | outcome [2] | Potency [3] | Potency [4] | Potency [5] | outcome [6] | outcome [7] | outcome [8] | caspase-3 activation [9] 0.0594% | outcome [10] | outcome [11] | Potency [12]

CC/C=C\C/C=C\C/C=C\CCCCCCCC(=O)O
inactive: outcome [1] | outcome [2] | Potency [3] | Potency [4] | Potency [5] | outcome [6] | outcome [7] | outcome [8] | caspase-3 activation [9] 0.606% | outcome [10] | outcome [11] | Potency [13]
active: Potency [12] 15.8 µM

COC(=O)c1ccccc1O
inactive: outcome [1] | outcome [2] | Potency [3] | Potency [4] | Potency [5] | outcome [6] | outcome [7] | outcome [8] | caspase-3 activation [9] 0.0886% | outcome [10] | outcome [11] | Potency [12]

CNC(=O)c1c(I)c(C(=O)NCC(=O)Nc2c(I)c(C(=O)O)c(I)c(C(=O)NCCO)c2I)c(I)c(N(C)C(C)=O)c1I
inactive: outcome [14]

OB(O)O
inactive: outcome [1] | outcome [2] | Potency [3] | Potency [4] | Potency [5] | outcome [6] | outcome [7] | outcome [8] | caspase-3 activation [9] -1.81% | outcome [10] | outcome [11] | Potency [12]

Oc1ccc(/C=C/c2cc(O)cc(O)c2)cc1
inactive: outcome [1] | outcome [2] | Potency [3] | Potency [4] | Potency [5] | outcome [6] | outcome [7] | caspase-3 activation [9] -7.92% | outcome [10] | outcome [11]

OC[C@H]1O[C@@H]2O[C@H]3[C@H](O)[C@@H](O)[C@@H](O[C@H]4[C@H](O)[C@@H](O)[C@@H](O[C@H]5[C@H](O)[C@@H](O)[C@@H](O[C@H]6[C@H](O)[C@@H](O)[C@@H](O[C@H]7[C@H](O)[C@@H](O)[C@@H](O[C@H]1[C@H](O)[C@H]2O)O[C@@H]7CO)O[C@@H]6CO)O[C@@H]5CO)O[C@@H]4CO)O[C@@H]3CO
inactive: outcome [1] | outcome [2] | Potency [3] | Potency [4] | Potency [5] | outcome [6] | outcome [7] | outcome [8] | caspase-3 activation [9] 0.542% | outcome [10] | outcome [11] | Potency [12]

O.O.O.O.O.O.O.O=S(=O)([O-])[O-].[Co+2]
inactive: outcome [1] | outcome [2] | Potency [3] | Potency [4] | Potency [5] | outcome [6] | outcome [7] | outcome [8] | caspase-3 activation [9] -1.13% | outcome [10] | outcome [11] | Potency [12]

CO
inactive: outcome [1] | outcome [2] | Potency [3] | Potency [4] | Potency [5] | outcome [6] | outcome [7] | outcome [8] | caspase-3 activation [9] -0.124% | outcome [10] | outcome [11] | Potency [12]

CC1=CC(=O)NS(=O)(=O)O1
inactive: outcome [1] | outcome [2] | Potency [3] | Potency [4] | Potency [5] | outcome [6] | outcome [7] | outcome [8] | caspase-3 activation [9] -2.78% | outcome [10] | outcome [11] | Potency [12]

C/C=C/C=C/C(=O)O
inactive: outcome [1] | outcome [2] | Potency [3] | Potency [4] | Potency [5] | outcome [6] | outcome [7] | outcome [8] | caspase-3 activation [9] -0.294% | outcome [10] | outcome [11] | Potency [12]
